PAFAH1B3 FP inh – inhibitors of human PAFAH1B3; Q15102; inhibition, % at 3.39 µM; recombinant PAFAH1B3, FP-rhodamine probe, fluorescence polarization; AID 492972; actives 0.28% (n = 340,000);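 active = inhibition above the screen-wide average of all tested compounds plus 3 SD, cut at about 25% in these data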;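 also: 0% = enzyme with DMSO only and 100% = wells lacking PAFAH1B3 protein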
pPAFAH inh – pPAFAH (human) enzyme inhibition | recombinant pPAFAH, FP-rhodamine probe fluorescence polarization | inhibition, % at 3.39 µM | AID 463082 | actives 1.5% (n = 330,000) | Q13093;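 active = inhibition above the mean inhibition across the screen plus 3 SD, cut at about 25% in these data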;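 also: inhibitors block binding of the rhodamine activity-based probe so polarization drops; 0% = enzyme with DMSO and 100% = wells lacking pPAFAH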
Target sequence (Q13093 whole entry, looked up): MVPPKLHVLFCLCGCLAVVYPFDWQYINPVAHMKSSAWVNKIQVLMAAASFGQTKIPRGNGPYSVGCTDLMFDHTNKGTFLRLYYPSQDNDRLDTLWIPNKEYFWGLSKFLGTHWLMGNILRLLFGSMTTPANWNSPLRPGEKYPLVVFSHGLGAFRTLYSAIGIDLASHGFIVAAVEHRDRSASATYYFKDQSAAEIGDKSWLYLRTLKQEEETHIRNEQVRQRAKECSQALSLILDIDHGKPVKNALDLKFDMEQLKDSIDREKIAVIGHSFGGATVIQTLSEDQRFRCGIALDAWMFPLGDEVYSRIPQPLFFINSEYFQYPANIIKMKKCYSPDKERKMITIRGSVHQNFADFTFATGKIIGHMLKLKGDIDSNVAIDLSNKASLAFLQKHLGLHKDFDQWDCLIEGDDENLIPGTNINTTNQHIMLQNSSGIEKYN
PAFAH2 FP inh – inhibitors of human PAFAH2; Q99487; recombinant PAFAH2, FP-rhodamine activity probe, fluorescence polarization; inhibition, % at 3.39 µM; actives 0.99% (n = 340,000);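 active = inhibition above the mean over all tested compounds plus 3 SD, cut at about 30% in these data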;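 also: inhibitors block probe labeling of enzyme so polarization drops; 0% = enzyme with DMSO and 100% = wells lacking PAFAH2 protein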
PAFAH1B2 inh – inhibitors of human PAFAH1B2; inhibition, % at 3.39 µM; AID 492953; recombinant PAFAH1B2, FP-rhodamine activity probe, fluorescence polarization; P68402; actives 1.2% (n = 340,000);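 active = inhibition above the mean of all tested compounds plus 3 SD, cut at about 24% in these data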;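 also: 0% = enzyme with DMSO and 100% = wells lacking PAFAH1B2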
DAGLB inhibitor – blocks human DAGLB lipase activity. inhibition, % at 5.17 µM. HEK293T DAGLB membrane lysate, EnzChek fluorogenic substrate. Q8NCG7. AID 504411. actives 0.059% (n = 340,000); in the data active = inhibition above about 34%;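 also: 0% = enzyme with vehicle and 100% = wells lacking enzyme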
HTRA1 inh – inhibitors of human serine peptidase HTRA1. Q92743. inhibition, % at 5.96 µM. recombinant HTRA1, FP-rhodamine activity-based probe, fluorescence polarization. actives 0.5% (n = 340,000); in the data active = inhibition above about 36%;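 also: 0% = enzyme with DMSO and 100% = wells lacking enzyme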
Numbers without * were called inactive; / = no result shown. A selection: hits, their analogues and other compounds. The true share with any hit is near 2.8%.

SMILES | PAFAH1B3 FP inh | pPAFAH inh | PAFAH2 FP inh | PAFAH1B2 inh | DAGLB inhibitor | HTRA1 inh
O=C1CCCC(O)=C1N=Nc1ccc2c(c1)OCO2 | -4.4 | 2.2 | 2.8 | -3.3 | 2.4 | -5.8
O=C(CSc1ccc(Cl)cc1)Nc1ccc(N2CCN(C(=O)c3ccco3)CC2)cc1 | 1.5 | 20.2 | 10.5 | 25.9* | -0.3 | 4.1
COc1ccc(Nc2nnc(Cc3ccncc3)c3ccccc23)c(OC)c1 | 2.0 | 5.4 | -0.2 | -1.7 | 0.6 | 2.0
CCOc1ccccc1C(=O)NCCNC(=O)c1ccccc1OCC | -0.2 | 2.2 | 0.5 | 2.9 | 0.9 | 5.1
CN1CCC(=O)N(CCSc2ccc(Br)cc2)CC1 | 11.3 | 7.6 | 11.7 | 25.8* | 1.1 | 0.5
CSC(=O)NC12CC3CC(CC(C)(C3)C1)C2 | -4.3 | -3.4 | 1.9 | 28.1* | 0.5 | -5.5
Cc1cc(Cl)nc(Cl)c1C(=O)NCc1ccc(Cl)cc1 | 2.7 | -2.8 | -4.7 | 6.5 | -11.1 | -1.8
CCCCCCSc1nc(O)c(C2OC(=O)c3c2ccc(OC)c3OC)c(=O)n1CC (stereo not drawn) | 2.5 | 31.4* | 15.0 | 23.5 | 3.3 | 2.4
O=[N+]([O-])c1cc2oc3c(c2c(C=NCc2ccncc2)c1O)CCCC3 | 26.4* | / | 37.3* | 8.4 | 19.3 | 49.6*
NC(=O)c1ccsc1NC(=O)C1CCN(S(=O)(=O)c2cccs2)CC1 | 8.1 | -0.7 | 0.7 | -0.4 | 0.6 | -1.3
Cn1c2ccccc2c2cc([N+](=O)[O-])ccc21 | 5.6 | 6.3 | -5.3 | 1.8 | 0.3 | -11.9
CC1CCCN(CC(=O)Nc2cc(S(=O)(=O)N3CCOCC3)ccc2N2CCCC2)C1 (stereo not drawn) | -1.9 | -1.8 | -1.7 | -2.3 | 1.9 | -0.7
O=C(COC(=O)c1ccccn1)Nc1ncc(C(F)(F)F)cc1Cl | 2.9 | 5.9 | -12.1 | 1.2 | 1.9 | 5.8
O=C(NCC(c1ccco1)N1CCCCC1)c1cccc(NS(=O)(=O)c2ccc(Br)cc2)c1 (stereo not drawn) | 3.5 | 11.5 | -8.2 | 29.7* | 4.2 | -24.7
CCN(CC)c1nc2c3c(nc4c(c3c1C#N)CC(=O)N4c1ccc(Cl)cc1)NC(C)=N2 | 13.7 | 63.7* | 15.5 | 15.3 | 15.1 | 35.3
CC1CCCC(NC(=O)COC(=O)Cc2ccc(Cl)cc2)C1C (stereo not drawn) | 15.2 | 28.1* | 15.9 | 20.4 | -1.6 | -5.7
CC(CC(=O)NCCc1ccc(Cl)cc1)S(=O)(=O)c1ccc2c(c1)NC(=O)CO2 (stereo not drawn) | 3.3 | 4.3 | 4.4 | 30.2* | 1.9 | 2.0
O=C(NCc1ccc2c(c1)OCO2)c1nnc(Cc2ccc(Cl)cc2)o1 | 2.3 | 28.8* | 2.3 | -3.7 | -3.7 | -0.6
C/C(=N\NC(N)=O)C1CC(Cc2ccccc2)C(=O)O1 (stereo not drawn) | 3.9 | / | -3.3 | 14.6 | -0.9 | -5.5
N=c1c(S(=O)(=O)c2ccccc2)cc2c(=O)n3ccccc3nc2n1Cc1ccco1 | 2.8 | 26.1* | 29.3 | 1.5 | 1.5 | -13.2
Cc1ccc(C(C)C)c(OCc2ccc(C(=O)N/N=C/c3ccc(C(=O)O)cc3)cc2)c1 | -30.8 | -11.8 | -50.4 | -17.8 | -3.1 | -17.2
CCOC(=O)CN(C)Cc1cn(C)nc1-c1ccc(Oc2ccccc2)cc1 | 12.6 | 8.8 | 1.1 | 11.3 | -8.9 | -9.6
O=C(COC(=O)Cc1ccc(Cl)cc1)Nc1ccc(OC(F)F)cc1 | -5.5 | 29.4* | -2.3 | -1.1 | -1.0 | -14.2
CCOc1ccc(NC(=O)CN(C)C(=O)CN2C(=O)NC3(CCCC3)C2=O)cc1OCC | 10.8 | 25.7* | 1.8 | -1.4 | 0.9 | 1.0
Cc1cc(C)cc(NC(=O)CSc2nc(=O)n3cc(C)ccc3n2)c1 | 2.1 | 24.9* | 8.6 | 4.0 | -3.1 | 2.4
COC(=O)CCCC1=CC2=CC(=O)C(C)(OC(=O)c3ccc(Cl)nc3)C(=O)C2=CO1 (stereo not drawn) | / | 36.0* | / | / | / | /
CCN(Cc1ccccc1)C(=O)c1cc2cc(OC)c(OC)cc2[nH]1 | 2.3 | 32.9* | 0.7 | 5.2 | 0.9 | 6.6
CNC(=O)c1ccsc1NC(=O)C1CCN(S(=O)(=O)c2ccc(Cl)s2)CC1 | 4.9 | 4.3 | 0.9 | 26.9* | 1.6 | -25.4

Screens (PubChem BioAssay)
